# Measured values reported in PubChem BioAssay.
# Values joined by “and” are separate entries in the source; they are usually repeats but may differ in a detail not shown here. Equal values may be shown once. Where a structure was tested more than once in an assay, its records may differ in their call. Active and inactive are the calls of the source. Cut-off read from the data, not from the text of the source, unless noted: active = inhibition above about 80%; inactive = the rest.
# Key:
# [1] = biological target: NAD(+) hydrolase SARM1 (Homo sapiens) (UniProt Q6SZW1); assay: blocking NAD cleavage by SARM1 SAM-TIR – cell lysate, NAD-Glo luminescence (AID 1508614;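 active = compound whose remaining NAD level is above about 45 nM, limit read from the data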;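 note: higher remaining NAD means stronger inhibition of SARM1 NADase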); details: SAM-TIR HEK293T lysate NADase, at 1 µM, stronger effect = higher value
# Chain of NAD(+) hydrolase SARM1 (Homo sapiens) (Q6SZW1 whole entry, looked up, the tested form may be a part): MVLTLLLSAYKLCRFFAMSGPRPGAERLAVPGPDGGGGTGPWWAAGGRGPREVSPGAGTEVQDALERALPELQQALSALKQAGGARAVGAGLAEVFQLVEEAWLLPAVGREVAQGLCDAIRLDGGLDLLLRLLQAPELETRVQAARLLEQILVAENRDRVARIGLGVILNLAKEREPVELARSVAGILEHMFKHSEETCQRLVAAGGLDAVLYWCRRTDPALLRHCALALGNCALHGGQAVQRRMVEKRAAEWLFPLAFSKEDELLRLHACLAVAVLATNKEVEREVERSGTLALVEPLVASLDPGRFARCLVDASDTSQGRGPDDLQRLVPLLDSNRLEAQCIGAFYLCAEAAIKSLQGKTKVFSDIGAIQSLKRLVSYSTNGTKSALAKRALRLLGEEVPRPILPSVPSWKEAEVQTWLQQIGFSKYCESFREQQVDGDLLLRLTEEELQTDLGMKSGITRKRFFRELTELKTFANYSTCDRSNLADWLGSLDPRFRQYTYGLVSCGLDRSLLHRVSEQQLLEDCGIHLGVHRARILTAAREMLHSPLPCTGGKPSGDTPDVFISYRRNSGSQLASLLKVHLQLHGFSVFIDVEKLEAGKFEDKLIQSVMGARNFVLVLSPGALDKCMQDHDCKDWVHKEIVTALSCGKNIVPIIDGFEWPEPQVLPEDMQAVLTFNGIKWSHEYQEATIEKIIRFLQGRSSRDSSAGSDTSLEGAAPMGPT
# [2] = biological target: Mitogen-activated protein kinase 7 (Homo sapiens) (UniProt Q13164); assay: Gal4-ERK5 driven luciferase induction – cell-based, HTS, primary screen (AID 1508626;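 active = luciferase signal above three times the same-plate solvent-only control wells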;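 note: luciferase driven by Gal4-ERK5 fusion binding five Gal4 sites before minimal TATA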); details: HeLa Gal4-ERK5 transactivation, 18 h, at 5 µM, stronger effect = higher value
# Chain of Mitogen-activated protein kinase 7 (Homo sapiens) (Q13164 whole entry, looked up, the tested form may be a part): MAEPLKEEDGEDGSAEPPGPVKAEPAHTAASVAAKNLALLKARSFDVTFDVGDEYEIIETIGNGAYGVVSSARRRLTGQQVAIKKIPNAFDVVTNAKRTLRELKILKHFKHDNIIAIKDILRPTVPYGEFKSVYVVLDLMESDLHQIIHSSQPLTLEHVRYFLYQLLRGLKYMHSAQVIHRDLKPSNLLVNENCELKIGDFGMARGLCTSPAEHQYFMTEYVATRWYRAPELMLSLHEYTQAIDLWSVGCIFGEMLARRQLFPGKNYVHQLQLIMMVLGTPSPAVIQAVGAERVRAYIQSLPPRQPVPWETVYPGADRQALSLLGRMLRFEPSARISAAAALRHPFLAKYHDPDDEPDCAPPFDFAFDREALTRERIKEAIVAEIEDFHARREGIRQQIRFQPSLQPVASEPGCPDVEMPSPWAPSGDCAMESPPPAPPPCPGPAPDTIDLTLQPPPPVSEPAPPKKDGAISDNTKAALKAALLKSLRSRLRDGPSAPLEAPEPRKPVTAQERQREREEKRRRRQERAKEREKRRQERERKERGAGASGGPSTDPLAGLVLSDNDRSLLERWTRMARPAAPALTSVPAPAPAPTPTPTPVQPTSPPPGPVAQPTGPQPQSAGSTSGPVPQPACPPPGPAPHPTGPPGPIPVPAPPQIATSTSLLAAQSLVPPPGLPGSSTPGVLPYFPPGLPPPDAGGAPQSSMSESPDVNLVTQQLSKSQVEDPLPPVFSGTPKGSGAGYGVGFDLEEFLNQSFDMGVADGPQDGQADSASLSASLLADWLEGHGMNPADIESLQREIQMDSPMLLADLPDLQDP
# [3] = galactose survival enhancers in mitochondrial complex I cybrids – cell-based, galactose medium, ATP luminescence, primary screen (AID 1645843;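 active = z-score of at least 1.8 in each of two replicates, scored against plate mean and spread of sample wells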;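 note: positive z means more ATP and so rescue of galactose-driven cybrid death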); details: complex I mutant cybrid cells, 72 h, stronger effect = higher value
# [4] = growth inhibition, single agent or in combination, cell-based, chromothripsis tumors, cisplatin or BGB combos (AID 1671449); details: LFS_MB_P medulloblastoma cells;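 note: cells exposed for 96 hours; 0% = vehicle DMSO and 100% = killing by high DMSO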
# [5] = growth inhibition, single agent and combos, cell-based, chromothripsis tumors, cisplatin or BGB combos (AID 1671450); details: HDN33 neuroblastoma cells, stronger effect = higher value;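 note: cells exposed to compound for four days; 0% = vehicle DMSO and 100% = cell killing by high DMSO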
# [6] = growth inhibition, single agents and combos, ICB984, cell-based, cisplatin or BGB combos, synergistic combos for chromothripsis tumors (AID 1671451; call rule not given here;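 note: cells exposed for 96 hours before readout; 0% = vehicle DMSO and 100% = killing by high DMSO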); details: ICB984 medulloblastoma cells, drug combinations, stronger effect = higher value
# [7] = growth inhibition, single agents and combos, LFS_MB_1R, cell-based, cisplatin or BGB combos, synergistic combos for chromothripsis tumors (AID 1671452); details: LFS_MB_1R medulloblastoma cells, stronger effect = higher value;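 note: cells exposed for 96 hours before readout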
# [8] = growth inhibition, single agents and combos, HTB85, cell-based, BGB or cisplatin IC20 combos, synergistic combos for chromothripsis tumors (AID 1671453); details: HTB85 osteosarcoma cells, drug combinations, stronger effect = higher value;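 note: cells exposed for 96 hours before readout; 0% = vehicle DMSO and 100% = high DMSO killing control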
# [9] = growth inhibition, single agents and combos, CRL2098, cell-based, BGB or cisplatin IC20 combos, synergistic combos for chromothripsis tumors (AID 1671454); details: CRL2098 osteosarcoma cells, drug combinations, stronger effect = higher value;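 note: cells exposed for 96 h before readout; 0% = vehicle DMSO and 100% = killing by high DMSO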
# [10] = growth inhibition, single agents and combos, HD-MB03, cell-based, BGB or cisplatin IC20 combos, synergistic combos for chromothripsis tumors (AID 1671455; in the data active = inhibition above about 83%;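 note: 0% = vehicle DMSO and 100% = high DMSO as cytotoxic control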); details: HD-MB03 medulloblastoma cells, stronger effect = higher value
# [11] = growth inhibition, single agents and combos, UWB1.289, cell-based, BGB or cisplatin combos, synergistic combos for chromothripsis tumors (AID 1671456); details: UWB1.289 ovarian carcinoma cells, stronger effect = higher value;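 note: cells exposed to compound for four days; 0% = vehicle DMSO and 100% = killing by high DMSO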
# [12] = growth inhibition, single agents and combos, LFS_MB_2R, cell-based, cisplatin combos, synergistic combos for chromothripsis tumors (AID 1671457); details: LFS_MB_2R medulloblastoma cells, stronger effect = higher value;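 note: cells exposed to compound for four days before readout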
# [13] = growth inhibition, MDA-MB-436, cell-based, BGB or cisplatin combos, synergistic combos for chromothripsis tumors (AID 1671458; call rule not given here;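 note: cells exposed for 96 hours; 0% = vehicle DMSO and 100% = killing by high DMSO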); details: MDA-MB-436 breast carcinoma growth inhibition, drug combinations, stronger effect = higher value
# [14] = UWB1.289_BRCA1 ovarian cancer growth, cell-based, BGB or cisplatin combinations (AID 1671459); details: UWB1.289 BRCA1 ovarian carcinoma, drug combinations, stronger effect = higher value
# [15] = drug combination toxicity in non-malignant astrocytes – cell-based, BGB or cisplatin IC20 combos, cytotoxicity control for chromothriptic childhood tumor combination screen (AID 1671460); details: Human astrocytes, viability inhibition, drug combinations, at 0.5 µM, stronger effect = higher value;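 note: cells exposed to compounds for 96 hours before viability readout; 0% = vehicle and 100% = killing control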
# [16] = BT084 cell growth, single and combined drugs, ICGC_MB145, cisplatin and BGB IC40 combos (AID 1671461); details: BT084 medulloblastoma cells, drug combinations, stronger effect = higher value;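 note: cells exposed to drugs for 96 hours; 0% = vehicle DMSO and 100% = high DMSO full killing control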
# [17] = RCMB18 cell growth, single agent and combined, cisplatin and BGB IC40 combos (AID 1671462); details: RCMB18 medulloblastoma cells, stronger effect = higher value;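 note: cells exposed to compound for four days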
# [18] = CRL1545 cell growth, single agent and combined, cisplatin and BGB IC20 combos (AID 1671464); details: CRL1545 osteosarcoma cells, stronger effect = higher value;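 note: cells exposed to compound for 96 hours before readout; 0% = vehicle DMSO and 100% = high DMSO killing control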
# [19] = at 0.5 µM, stronger effect = higher value
# [20] = measured here: combination with BGB IC20, at 0.005 µM
# [21] = measured here: combination with BGB IC40, at 0.005 µM
# [22] = measured here: combination with BGB IC40, at 0.05 µM
# [23] = measured here: combination with cisplatin, at 0.5 µM, stronger effect = higher value
# [24] = measured here: combination with cisplatin, at 5 µM, stronger effect = higher value
# [25] = measured here: with BGB IC20 combination, at 0.5 µM
# [26] = measured here: with cisplatin IC20 combination, at 0.5 µM
# [27] = measured here: 5 uM single agent, at 5 µM
# [28] = measured here: combination with cisplatin, at 0.5 µM
# [29] = measured here: combination with cisplatin, at 5 µM
# [30] = measured here: with BGB IC20, at 0.5 µM
# [31] = measured here: with BGB IC20, at 5 µM
smiles,measurement,setting,value
CCn1cc(C(=O)O)c(=O)c2cc(F)c(N3CCNCC3)nc21,remaining NAD,[1],10 nM (inactive)
same,luciferase signal,[2],40 AU (inactive)
same,z-score,[3],-0.075 (inactive)
same,inhibition,[4]; [19],95.5% (active) and -29.1% (inactive)
same,inhibition,[4]; [20],-19.8% and -22.4%
same,inhibition,[4]; [21],-56.7% and 0.955%
same,inhibition,[4]; [22],-47.1% and -2.69%
same,inhibition,[4]; [23],108% and -48.6%
same,inhibition,[4]; [24],-38.7% and -12%
same,inhibition,"[5]; BGB combo, at 5 µM",-53.5% and -12.2%
same,inhibition,[5]; at 0.5 µM,-20.8% (inactive) and 3.72% (inactive)
same,inhibition,"[5]; cisplatin combo, at 5 µM",-17.5% and -19.5%
same,inhibition,[5]; [25],-36.2% and -5.94%
same,inhibition,[5]; [26],4.58% and 5.43%
same,inhibition,"[5]; single agent, at 5 µM",-41.7% and 2.78%
same,inhibition,"[6]; BGB IC20 combo, at 0.005 µM",-24.2% and -17.5%
same,inhibition,"[6]; BGB IC40 combo, at 0.005 µM",-20.3% and -26.8%
same,inhibition,"[6]; BGB IC40 combo, at 0.05 µM",-25.4% and -9.4%
same,inhibition,[6]; at 0.5 µM,-21.1% (inactive) and -10.7% (inactive)
same,inhibition,"[6]; cisplatin combo, at 0.05 µM",-31.9% and -9.4%
same,inhibition,"[6]; cisplatin combo, at 0.5 µM",-30.1% and -9.09%
same,inhibition,"[6]; cisplatin combo, at 5 µM",-14.7% and -13.9%
same,inhibition,[6]; [27],-13.9% and -18.7%
same,inhibition,[7]; at 0.5 µM,-40% (inactive) and 2.92% (inactive)
same,inhibition,[7]; [22],-27.4% and 5.91%
same,inhibition,[7]; [28],-80.9% and -14.1%
same,inhibition,[7]; [29],-47.5% and -13.9%
same,inhibition,[8]; at 0.5 µM,-12.7% (inactive) and -3.77% (inactive)
same,inhibition,[8]; [30],1.15% and -26.8%
same,inhibition,[8]; [31],-15.3% and -6.32%
same,inhibition,"[8]; measured here: with cisplatin IC20, at 0.5 µM",-12.7% and 12.5%
same,inhibition,"[8]; measured here: with cisplatin IC20, at 5 µM",-14.2% and -4.27%
same,inhibition,"[8]; single agent, at 5 µM",1.99% and -0.637%
same,inhibition,[9]; at 0.5 µM,-80.2% (inactive) and -23.4% (inactive)
same,inhibition,"[9]; measured here: combination with BGB at IC20, at 0.5 µM",-85.1% and -50.3%
same,inhibition,"[9]; measured here: combination with cisplatin at IC20, at 0.5 µM",-99.8% and 10.9%
same,inhibition,[10]; at 0.5 µM,-13.7% (inactive) and -3.13% (inactive)
same,inhibition,"[10]; measured here: combo with BGB at IC20, at 0.5 µM",-9.56% and -6.49%
same,inhibition,"[10]; measured here: combo with cisplatin at IC20, at 0.5 µM",-20.1% and 4.15%
same,inhibition,[11]; at 0.5 µM,-10.7% (inactive) and 1.4% (inactive)
same,inhibition,"[11]; measured here: inhibition with BGB combination, at 0.05 µM",-29.8% and -21.6%
same,inhibition,"[11]; measured here: inhibition with cisplatin combination, at 0.05 µM",-19.7% and -11.2%
same,inhibition,[12]; at 0.5 µM,-18.7% (inactive) and -16.6% (inactive)
same,inhibition,[12]; [28],-8.22% and -12.2%
same,inhibition,[12]; [29],-10.3% and -8.58%
same,inhibition,[13]; at 0.5 µM,-9.05% (inactive) and -13.8% (inactive)
same,inhibition,"[13]; measured here: BGB combination, at 0.5 µM",-10.2% and -4.34%
same,inhibition,"[13]; measured here: BGB combination, at 5 µM",-20.2% and -12.6%
same,inhibition,"[13]; measured here: cisplatin combination, at 0.5 µM",-12.3% and -35.3%
same,inhibition,"[13]; measured here: cisplatin combination, at 5 µM",-9.88% and -14.8%
same,inhibition,"[14]; BGB combination, concentration series, at 5 µM",-1.06% and 7.56%
same,inhibition,[14]; at 0.5 µM,-12.5% (inactive) and 3.88% (inactive)
same,inhibition,"[14]; cisplatin combination, concentration series, at 5 µM",0.876% and 19.6%
same,inhibition,[15],8.11% (inactive) and 6.08% (inactive)
same,inhibition,[15]; measured here: combo with BGB IC20,13.6% and -6.3%
same,inhibition,[15]; measured here: combo with cisplatin IC20,-5.13% and 23.3%
same,inhibition,[16]; at 0.5 µM,-14.2% (inactive)
same,inhibition,"[16]; cisplatin combination, at 0.5 µM",-20.2% and 4.87%
same,inhibition,"[16]; cisplatin combination, at 5 µM",-328% and -22.3%
same,inhibition,"[16]; measured here: BGB IC40 combination 0.05 uM, at 0.05 µM",-15.2% and 5.81%
same,inhibition,"[16]; single agent, at 5 µM",-15.6% and -14.8%
same,inhibition,[17]; at 0.5 µM,-23.5% (inactive) and -3.9% (inactive)
same,inhibition,"[17]; cisplatin combo, at 5 µM",-47.1% and 18.7%
same,inhibition,"[17]; measured here: BGB IC40 combination, at 0.05 µM",-10.4% and 1.16%
same,inhibition,[17]; [28],-40.4% and 9.59%
same,inhibition,"[17]; single agent, at 5 µM",-15.2% and -21.3%
same,inhibition,[18]; at 0.5 µM,9.99% (inactive) and 6.3% (inactive)
same,inhibition,[18]; [25],-15.9% and 0.601%
same,inhibition,[18]; [26],21.7% and 9.15%
same,inhibition,"[18]; single agent, at 0.05 µM",-9.98% and 9.98%
same,inhibition,"[18]; single agent, at 5 µM",-24.6% and 24.3%
CN(C)/N=N/c1nc[nH]c1C(N)=O,remaining NAD,[1],10 nM (inactive)
same,luciferase signal,[2],28 AU (inactive)
same,z-score,[3],-1.27 (inactive)
same,inhibition,[4]; [19],-23.9% (inactive) and -10.4% (inactive)
same,inhibition,[4]; [20],22.6% and -26.8%
same,inhibition,[4]; [21],-4.64% and -12.1%
same,inhibition,[4]; [22],6.08% and -27.5%
same,inhibition,[4]; [23],-35.1% and -31.1%
same,inhibition,[4]; [24],-14.4% and -39%
same,inhibition,"[5]; BGB combo, at 5 µM",18.6% and -37%
same,inhibition,[5]; at 0.5 µM,0.39% (inactive) and -45.8% (inactive)
same,inhibition,"[5]; cisplatin combo, at 5 µM",25.6% and -37.1%
same,inhibition,[5]; [25],-1.18% and -51%
same,inhibition,[5]; [26],-5.95% and -47.5%
same,inhibition,"[5]; single agent, at 5 µM",47.2% and 2.95%
same,inhibition,"[6]; BGB IC20 combo, at 0.005 µM",0.732% and 6.78%
same,inhibition,"[6]; BGB IC40 combo, at 0.005 µM",-12.9% and -11.7%
same,inhibition,"[6]; BGB IC40 combo, at 0.05 µM",12.2% and -40.2%
same,inhibition,[6]; at 0.5 µM,-9.82% (inactive) and -15.2% (inactive)
same,inhibition,"[6]; cisplatin combo, at 0.05 µM",9.76% and -45.2%
same,inhibition,"[6]; cisplatin combo, at 0.5 µM",-14.5% and -8.2%
same,inhibition,"[6]; cisplatin combo, at 5 µM",-16% and -22.9%
same,inhibition,[6]; [27],-26.7% and -20.4%
same,inhibition,[7]; at 0.5 µM,-6.85% (inactive) and -29.4% (inactive)
same,inhibition,[7]; [22],-7.35% and -52.3%
same,inhibition,[7]; [28],9.4% and -47.7%
same,inhibition,[7]; [29],3.18% and -94.1%
same,inhibition,[8]; at 0.5 µM,-1.95% (inactive) and -35.1% (inactive)
same,inhibition,[8]; [30],3.62% and -33.2%
same,inhibition,[8]; [31],-31.2% and -31.5%
